This note sets out measurements from PubChem BioAssay (NCATS).

Several values for one entry are separate records, joined by “and”; a condition that tells them apart may be missing. Identical values can stand only once. A number with no mark means an inactive call. Records with an inconclusive call do not appear. Activity calls are given as the source filed them. Calls come from the whole dose curve; as a rule, active = well fitted curve in the direction sought with a large enough effect; inconclusive = small, poorly fitted or top-dose-only effect, or another doubt; inactive = no such curve, though single readings can be large; an effect the other way counts as inactive or inconclusive.

The target of assay [1] is Glutathione peroxidase 1 (Homo sapiens) (UniProt P07203). The assay is described as follows: Primary qHTS Assay for Inhibitors of Recombinant Selenoprotein Glutathione Peroxidase 1 (GPX1) (AID 1845191). For activity, negative = inhibition: % is set by controls: 0 for no effect and ±100 for the full control effect. Note: nearly all actives have a fitted effect of over 65% in size. Put shortly: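 Recombinant GPX1 (10 nM final) was preincubated with compound for 30 min at room temperature, then reacted with 1 mM GSH, 0.5 mM CHP, 0.5 mM NADPH and 100 nM glutathione reductase; NADPH fluorescence (340/450 nm) was read at 0 and 15 min.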

Assay [2] deals with Phospholipid hydroperoxide glutathione peroxidase GPX4 (Homo sapiens) (UniProt P36969). Put plainly: Primary qHTS Assay for Inhibitors of Recombinant Selenoprotein Glutathione Peroxidase 4 (GPX4) (AID 1845192). For activity change, negative = inhibition: series mostly up to about 50 µM; % is set by controls: 0 for no effect and ±100 for the full control effect. Note: nearly all actives have a fitted effect of over 65% in size. Note: potency is the fitted concentration of half-maximal effect. Summed up: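 GR-coupled readout: 100 nM GR, 1 mM GSH, 0.5 mM NADPH; NADPH fluorescence (ex 340/em 450 nm) read at t=0 and after 15 min RT. GPX4 200 nM, preincubated 30 min with compound; substrate 0.5 mM CHP.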

In assay [3] the target is Luciferin 4-monooxygenase (Photinus pyralis) (UniProt P08659). Put plainly: Primary firefly luciferase (FLuc) qHTS assay for identification of artifact compounds. (AID 1845220).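 For activity change, negative = inhibition: series mostly up to about 54 µM; plate controls were DMSO vehicle for no effect and no enzyme for full effect.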 Note: nearly all actives have a fitted effect of over 60% in size. Put shortly:
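qHTS, 15 min compound preincubation with substrate (10 uM luciferin, 10 uM ATP) at RT, then 10 nM FLuc; 5 min; luminescence; % inhibition vs no-enzyme/DMSO controls, 4-parameter Hill fit.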

The nature of assay [4]: Primary fluorescence-based thiol-reactive (MSTI) qHTS assay for identification of artifact compounds. (AID 1845221).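 For activity change, negative = thiol reactive: series mostly up to about 54 µM; thiol-reactive compounds lower the probe fluorescence signal.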 Note: nearly all actives have a fitted effect of over 65% in size. Note: potency is the fitted concentration of half-maximal effect. Put shortly:
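MSTI probe at 4 uM final in 2% DMSO/PBS pH 7.4; compounds, 1 h at room temperature in dark. Fluorescence Ex/Em 525/598 nm, normalised to Acetyl-MSTI and MSTI, fitted to 4-parameter Hill.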

Assay [5] concerns Nanoluciferase (engineered Oplophorus gracilirostris luciferase). The assay is described as follows: Primary Nanoluciferase (NLuc) qHTS assay for identification of artifact compounds. (AID 1845222).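 For activity, negative = inhibition: series mostly up to about 54 µM; 0% = DMSO and -100% = no enzyme.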 Note: potency is the fitted concentration of half-maximal effect. Summed up:
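Luminescence read-out of secreted NLuc in S16 cell conditioned medium (1:55); compounds tested with 15 min RT preincubation, then Nano-Glo substrate 1:100, 5 min. % inhibition vs no-enzyme and DMSO controls, 4-parameter Hill fit.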

Assay [6] in a line: Primary redox qHTS assay for identification of artifact compounds. (AID 1845223).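 Note: 0% = DMSO and 100% = reference compound.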 Put shortly:
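Amplex Red (25 uM) and HRP (250 mU/mL) in HBSS, with compounds for 15 min, then 250 uM DTT for 30 min, room temperature, dark. Fluorescence 525/598 nm read; normalized to DMSO and 10 uM DA3003; Hill fit.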

Glutathione peroxidase 1 (Homo sapiens), sequence (P07203 whole entry, looked up): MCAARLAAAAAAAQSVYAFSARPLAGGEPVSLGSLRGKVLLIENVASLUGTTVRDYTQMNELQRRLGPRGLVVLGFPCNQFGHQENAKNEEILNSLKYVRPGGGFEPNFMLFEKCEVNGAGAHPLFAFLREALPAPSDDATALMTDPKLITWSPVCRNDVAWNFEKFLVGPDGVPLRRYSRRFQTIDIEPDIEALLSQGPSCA
Phospholipid hydroperoxide glutathione peroxidase GPX4 (Homo sapiens), sequence (P36969 whole entry, looked up): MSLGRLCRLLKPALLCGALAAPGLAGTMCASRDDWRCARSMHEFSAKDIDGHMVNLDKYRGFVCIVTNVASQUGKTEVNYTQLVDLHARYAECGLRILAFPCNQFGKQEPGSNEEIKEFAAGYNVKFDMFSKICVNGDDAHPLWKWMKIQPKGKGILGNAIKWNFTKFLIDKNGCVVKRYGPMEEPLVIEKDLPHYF

As to `CC1(C)CC[C@]2(C(=O)O)CC[C@]3(C)C(=CCC4[C@@]5(C)CCC(O[C@@H]6OC[C@H](O)[C@H](O)[C@H]6O[C@@H]6O[C@H](CO)[C@@H](O)[C@H](O)[C@H]6O)[C@@](C)(CO)C5CC[C@]43C)[C@@H]2C1` (stereo not given in full), the Potency result in assay [1], in assay [2], in assay [3], in assay [4], in assay [5] and in assay [6] was “inactive” each time.
Take `CC(C)C(C#N)O[C@@H]1O[C@H](CO[C@@H]2OC[C@](O)(CO)[C@H]2O)[C@@H](O)[C@H](O)[C@H]1O` (stereo not given in full): the Potency result in assay [1], in assay [2], in assay [3], in assay [4], in assay [5] and in assay [6] was “inactive” throughout.
Regarding `COc1cc(C(=O)OC[C@H]2O[C@H](O[C@@]3(CO)O[C@@H](CO)[C@H](O)[C@H]3O)[C@H](O)[C@@H](O)[C@@H]2O)ccc1O`, the Potency result in assay [1], in assay [2], in assay [3], in assay [4], in assay [5] and in assay [6] was “inactive” throughout.
Consider `CC(C)CNC(=O)/C=C/CCCCc1ccc2c(c1)OCO2`, for which the Potency result in assay [1], in assay [2], in assay [3], in assay [4], in assay [5] and in assay [6] was “inactive” in each case.
Consider `COc1c(C)c(C(=O)c2ccc(N)c(C(=O)O)c2)n2ccccc12`, for which the Potency entry in assay [1], in assay [2], in assay [3] and in assay [6] was “inactive” throughout. The Potency in assay [4] was 4.74 µM (active) and 5.32 µM (active); in assay [5] it was 9.53 µM (active).
Consider `CCNC(=O)[C@@H]1CCCN1C(=O)[C@H](CCCN=C(N)N)NC(=O)[C@H](CC(C)C)NC(=O)[C@@H](C)NC(=O)[C@H](Cc1ccc(O)cc1)NC(=O)[C@H](CO)NC(=O)[C@H](Cc1c[nH]c2ccccc12)NC(=O)[C@H](Cc1cnc[nH]1)NC(=O)[C@@H]1CCC(=O)N1`, for which the Potency entry in assay [1], in assay [2], in assay [3], in assay [4] and in assay [5] was “inactive” throughout.
For the compound `CO[C@@H](Cc1ccc(OCCc2nc(-c3ccccc3)oc2C)c2ccsc12)C(=O)O`, the Potency result in assay [1], in assay [2], in assay [3], in assay [4] and in assay [5] was “inactive” each time.
For the compound `C[C@@H]1O[C@@H](O[C@H]2[C@H](O[C@H]3[C@H](O[C@H]4CC[C@@]5(C=O)C(CC[C@]6(C)C5CC=C5C7CC(C)(C)C[C@@H](O)[C@]7(C)CC[C@]56C)C4(C)C)O[C@H](C(=O)O)[C@@H](O)[C@@H]3O)OC[C@@H](O)[C@@H]2O)[C@H](O)[C@H](O)[C@H]1O` (stereo not given in full), the Potency result in assay [1] and in assay [2] was “inactive” throughout. The activity change, negative = inhibition in assay [3] was 0.64% [at 11.6 µM]. In addition, the activity change, negative = thiol reactive in assay [4] was 114% [at 11.5 µM]. In assay [5], the activity, negative = inhibition is 3.37% [at 11.6 µM].
Take `COc1ncc(-c2ccc3c(Nc4cc(Oc5cc(F)cc(F)c5)cc(C(=O)O)c4)c(S(=O)(=O)NC4CC4)cnc3c2)c(OC)n1`: the Potency entry in assay [1], in assay [2], in assay [3], in assay [4] and in assay [5] was “inactive” throughout.
`Cc1cn2c(N)c(Cl)cc(C(=O)NCC3CCN(CC(C)C)CC3)c2n1`: the Potency entry in assay [1], in assay [3], in assay [4], in assay [5] and in assay [6] was “inactive” throughout. In addition, the Potency in assay [2] is 22.7 µM (active).
For the compound `C=C1CCC2C(C)(COC3OC(COC(=O)CC(=O)O)C(O)C(O)C3O)CCCC2(C)C1CCC1=CCOC1=O` (stereo not given), the Potency result in assay [1], in assay [2], in assay [3], in assay [4] and in assay [5] was “inactive” each time.
For `C[C@@H]1O[C@@H](O[C@H]2[C@H](O[C@H]3CO[C@@H](O[C@H]4CC[C@@]5(C)C(CC[C@]6(C)C5CC[C@]57OC[C@@]8(CC[C@](C)(CO)CC85)[C@H](O)C[C@]76C)C4(C)C)[C@H](O[C@@H]4O[C@H](CO)[C@@H](O)[C@H](O)[C@H]4O)[C@H]3O)O[C@H](CO)[C@@H](O)[C@@H]2O)[C@H](O)[C@H](O)[C@H]1O` (stereo not given in full), the Potency entry in assay [1] and in assay [2] was “inactive” in each case. In addition, the activity change, negative = inhibition in assay [3] was 0.85% [at 11.6 µM]. The activity change, negative = thiol reactive in assay [4] is 26.5% [at 11.5 µM]. In addition, the activity, negative = inhibition in assay [5] is -0.449% [at 11.6 µM].
Take `CC1(C)CC2C3=CCC4C5(C)CCC(OC6OC(C(=O)O)C(O)C(O)C6OC6OC(CO)C(O)C(O)C6OC6OC(CO)C(O)C(O)C6O)C(C)(CO)C5CCC4(C)C3(C)CCC2(C)C(OC2OCC(O)C(OC3OC(CO)C(O)C(O)C3O)C2O)C1O` (stereo not given): the activity, negative = inhibition was -11.2% [at 9.52 µM] in assay [1] and 2.9% [at 11.6 µM] in assay [5]. For the same compound, the activity change, negative = inhibition in assay [2] is -2.61% [at 9.73 µM]; in assay [3], -3.45% [at 11.6 µM]. The activity change, negative = thiol reactive in assay [4] is 89.2% [at 11.5 µM]. Also, the redox activity (% of DA3003) in assay [6] is 10.1% [at 11.5 µM].
As for `CC(C)[C@@H](C)/C=C/[C@@H](C)[C@H]1CC[C@H]2C3=CC=C4C[C@@H](O)CC[C@]4(C)[C@H]3CC[C@]12C`, the Potency entry in assay [1], in assay [2], in assay [3], in assay [4], in assay [5] and in assay [6] was “inactive” each time.
Consider `C[C@@H]1O[C@@H](O[C@H]2[C@H](OC(=O)[C@]34CCC(C)(C)C[C@H]3C3=CCC5[C@@]6(C)CC[C@H](O[C@@H]7O[C@H](CO[C@@H]8OC[C@H](O)[C@H](O)[C@H]8O)[C@@H](O)[C@H](O)[C@H]7O)C(C)(C)C6CC[C@@]5(C)[C@]3(C)C[C@H]4O)OC[C@@H](O)[C@@H]2O)[C@H](O)[C@H](O)[C@H]1O[C@@H]1OC[C@H](O)[C@H](O[C@@H]2OC[C@@H](O)[C@H](O)[C@H]2O)[C@H]1O` (stereo not given in full), for which, in assay [1], the outcome is “inactive [at 9.52 µM]”. Besides, the activity change, negative = inhibition in assay [2] was -4.93% [at 9.73 µM]; in assay [3], 1.47% [at 11.6 µM]. For the same compound, the activity change, negative = thiol reactive in assay [4] was 146% [at 11.5 µM]. Moreover, in assay [5], the activity, negative = inhibition was -4.62% [at 11.6 µM].
Take `CC(C)NC[C@H](O)COc1ccc(CCOCC2CC2)cc1`: the Potency entry in assay [1], in assay [2], in assay [3], in assay [4], in assay [5] and in assay [6] was “inactive” each time.
For `C/C=C/C1=CC2=CC(=O)C(C)(O)C(OC(=O)c3c(C)cc(O)cc3O)C2CO1` (stereo not given), the Potency entry in assay [1], in assay [2], in assay [3], in assay [4] and in assay [5] was “inactive” throughout.
Regarding `CC1(C(=O)O)CCCC2(C)C1CCC13CC(CCC21)C1(CO)OC31` (stereo not given), the Potency result in assay [1], in assay [2], in assay [3], in assay [4], in assay [5] and in assay [6] was “inactive” in each case.
